This is a sample that favours compounds with a hit; in the whole collection about 2.1% have one here.
Mot1-301 SUMO = blocks SUMOylation pathway, rescuing yeast Mot1-301 growth; S. cerevisiae Mot1-301 growth rescue, ATP luminescence, 38.5C; percent above DMSO median, 100 means doubled; growth rescue, % at 18.8 µM; 320,000 tested, 1% active; AID 2716;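 active means every valid replicate shows activation above 250% relative to neutral control wells; inactive means the rest, any valid replicate at or below 250%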;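 further: OY570 slx delta 5 strain wells were the positive control but not used for scaling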
IDE cell inh = inhibits human insulin-degrading enzyme in HEK cells | P14735 | FAbetaB cleavage, fluorescence polarization | inhibition, % at 5.59 µM | 320,000 tested, 0.41% active | AID 434962;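 active means percent inhibition above the average of all tested compounds plus 3 SD, set per screening campaign, cut at about 16% in these data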;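 further: IDE supplied by intact live HEK cells; FP after avidin binding of uncleaved biotin substrate so inhibition keeps polarization high; 0% = DMSO wells and 100% = 60 µM reference IDE inhibitor Ii1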
Target sequence (P14735 whole entry, looked up): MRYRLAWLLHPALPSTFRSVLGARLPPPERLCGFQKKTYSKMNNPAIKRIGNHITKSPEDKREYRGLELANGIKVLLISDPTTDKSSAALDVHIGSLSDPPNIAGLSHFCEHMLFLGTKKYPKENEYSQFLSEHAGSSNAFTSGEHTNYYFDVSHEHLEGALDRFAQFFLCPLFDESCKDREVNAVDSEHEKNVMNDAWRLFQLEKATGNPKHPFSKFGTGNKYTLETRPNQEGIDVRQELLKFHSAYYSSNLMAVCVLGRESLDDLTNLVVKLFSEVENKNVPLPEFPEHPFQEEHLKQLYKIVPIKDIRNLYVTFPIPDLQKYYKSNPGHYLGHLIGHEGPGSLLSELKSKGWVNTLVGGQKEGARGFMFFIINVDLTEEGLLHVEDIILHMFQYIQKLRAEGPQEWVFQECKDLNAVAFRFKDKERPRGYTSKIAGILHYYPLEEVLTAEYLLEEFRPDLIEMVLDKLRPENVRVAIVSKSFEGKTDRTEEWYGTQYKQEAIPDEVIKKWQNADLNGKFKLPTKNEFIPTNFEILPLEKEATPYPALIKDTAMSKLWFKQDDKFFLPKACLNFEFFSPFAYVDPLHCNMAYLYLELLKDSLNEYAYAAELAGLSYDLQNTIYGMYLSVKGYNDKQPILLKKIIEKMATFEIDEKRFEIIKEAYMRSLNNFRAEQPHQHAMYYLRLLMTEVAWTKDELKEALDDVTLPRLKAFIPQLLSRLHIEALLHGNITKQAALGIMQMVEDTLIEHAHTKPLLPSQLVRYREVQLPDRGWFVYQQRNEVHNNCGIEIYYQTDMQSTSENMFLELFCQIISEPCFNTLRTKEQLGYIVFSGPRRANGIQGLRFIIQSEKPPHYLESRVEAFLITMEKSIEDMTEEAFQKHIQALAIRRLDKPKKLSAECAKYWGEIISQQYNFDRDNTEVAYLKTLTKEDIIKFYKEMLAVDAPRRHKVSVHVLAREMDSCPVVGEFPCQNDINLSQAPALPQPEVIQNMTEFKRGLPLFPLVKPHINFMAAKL
HDAC3 inhib = blocks human histone deacetylase 3. inhibition, % at 8.3 µM. O15379. 320,000 tested, 0.15% active. recombinant HDAC3, fluorogenic peptide/trypsin coupled, fluorescence. AID 2718; in the data active means inhibition above about 26%, passing the limit was not always enough
IDE cell activ = IDE (human) activation, cell-based. HEK cells, FAbeta-B cleavage, fluorescence polarization; 0% vehicle, 100% cell-free pure enzyme wells. 340,000 tested, 0.073% active. activation, % at 5.96 µM;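 active means activation above the mean of all tested compounds plus 3 SD, set per screening campaign, cut at about 17% in these data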
LANA-H2B inh = blocks KSHV LANA binding to histone H2A/H2B | Q9QR71 | cell-free LANA-H2A/H2B peptide, fluorescence polarization | inhibition, % (concentration not given with the values) | 320,000 tested, 0.6% active | AID 2629; in the data active means inhibition mostly above about 10%, no sharp cut-off; inactive means mostly below about 6.7%
Yeast Mot1 SUMO = yeast SUMO pathway inhibition in dose response; shares compounds with Mot1-301 SUMO; S. cerevisiae Mot1-301 galactose growth, ATP luminescence, 24 h; -100 = growth of slx-deleted rescue strain; growth activity, percent, % at 42 µM; 2,300 tested, under 10 active; AID 493004;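 active means Signal drops as the depositor expects, and the fitted half-maximal dose is no more than ten times the top valid tested dose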;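 further: more negative values mean stronger growth rescue toward the control strain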
* marks the source's active call; other numbers are inactive results; i = inactive; / = not tested or not shown; + = active, no number.

SMILES	Mot1-301 SUMO	IDE cell inh	HDAC3 inhib	IDE cell activ	LANA-H2B inh	Yeast Mot1 SUMO
CC(=O)Nc1ccc(CN2CCCC(CO)(Cc3cccc(Cl)c3)C2)cc1 (stereo not given)	+	-2	/	4	3	0
O=c1c2ccccc2ncn1-c1ccc(Cl)cc1Cl	747*	-2	-11	/	-7	1
CCOC(=O)c1ccc2nc(C)c(C)nc2c1	-21	-1	1	8	-3	/
Cc1ccc(Nc2cc(=O)oc3ccccc23)c(C)c1	-6	8	1	2	-4	/
COc1cc2nc(CSc3ncn[nH]3)[nH]c(=O)c2cc1OC	556*	-2	1	4	2	0
CN1C(=O)C(O)(CC(=O)/C=C/c2ccco2)c2cc(Br)ccc21 (stereo not given)	5	-3	-1	5	1	/
CC(C)C(=O)NNc1ccc(C(F)(F)F)cn1	586*	2	3	9	3	0
O=C(CSc1nnc2ccc(-c3cccnc3)nn12)Nc1cccc(F)c1	/	/	/	2	/	/
COc1ccc(S(=O)(=O)Cc2ccc(C(=O)NCc3cccs3)o2)cc1	462*	-5	-3	6	2	0
CCOC(=O)CSc1cc(C)nc2ccc(OC)cc12	476*	1	-6	5	3	0
O=S1(=O)C=CC(c2ccccc2)C1 (stereo not given)	-4	-3	-1	-1	2	/
O=C(CCN1CCc2ccccc2C1)Nc1ccc2c(c1)OCO2	836*	-2	4	4	-8	0
N#CC1=C(N)Oc2c(ccc3ccccc23)C1c1cccs1 (stereo not given)	508*	5	-2	/	-7	1
O=S(=O)(Nc1ccc(-c2nc3cccnc3s2)cc1)c1cc(F)ccc1F	370*	4	-1	3	-2	-1
Cc1cc(C(=O)OCC(=O)Nc2cccc(S(N)(=O)=O)c2)c2ccccc2n1	647*	0	1	4	3	0
CSc1ccc(CN2CCN(S(=O)(=O)Cc3ccccc3)CC2)cc1	379*	-5	-1	3	4	-1
O=C(O)CSc1ncnc2sc(-c3ccccc3)cc12	525*	2	6	1	0	0
CC1CN(C(C)C(=O)NC(c2ccccc2)c2ccccc2)CC(C)O1 (stereo not given)	-6	1	-1	3	-3	/
CC(=O)Nc1ccc(NC(=O)C(C)OC(=O)CSc2ccc(Br)cc2C)cc1 (stereo not given)	4	1	-10	3	-4	/
CCOC(=O)CN1NC2(CCC(C(C)(C)C)CC2)NC1=S (stereo not given)	500*	1	2	4	-8	0
Cc1ccc(/C=C/C(=O)O)cc1S(=O)(=O)N(CCO)CCO	390*	2	-3	6	-6	0
Cc1ccc(C(=O)C(OC(=O)c2cnccn2)c2ccccc2)cc1 (stereo not given)	1	3	1	-3	3	/
O=C(COC(=O)C1COc2ccccc2O1)NC(=O)NC1CCCCC1 (stereo not given)	9	1	2	3	-4	/
CCN1CCN(CCC(=O)Nc2ccc(F)c(F)c2)CC1	-1	1	3	4	0	/
O=C(O)/C(CC(=O)c1ccc(Cl)cc1)=N/Nc1ccc([N+](=O)[O-])cc1[N+](=O)[O-]	156	0	-2	3	2	/
SMILES	Mot1-301 SUMO	IDE cell inh	HDAC3 inhib	IDE cell activ	LANA-H2B inh	Yeast Mot1 SUMO
CCOc1ccccc1Nc1nnc(SCc2nnc(-c3cc(OC)c(OC)c(OC)c3)o2)s1	608*	1	-2	1	-1	0
Cn1c(SCc2cccc(Br)c2)nnc1-c1ccccn1	21	2	1	3	4	/
COc1ccc(S(=O)(=O)NCC(=O)N(CC(=O)NCc2ccco2)Cc2ccccc2)cc1	642*	3	-9	4	-2	0
Cc1cc(C(=O)OCC(=O)NCCc2ccc(S(N)(=O)=O)cc2)c2ccccc2n1	-8	0	4	-2	0	/
Cc1ccc(S(=O)(=O)N2[C@@H](c3ccccc3)C(C(=O)O)=CC[C@H]2c2ccc(Cl)cc2)cc1	377*	3	8	5	5	-1
Cc1ccccc1OCC(O)COc1ccccc1C	/	/	/	-2	/	/
O=C(NC1CCCC1)C1CCCN(S(=O)(=O)c2cccc3cccnc23)C1 (stereo not given)	-6	0	-4	1	-1	/
Cc1ccc(C)n1-n1cnc2sc3c(c2c1=O)CCCCC3	596*	0	-4	2	1	0
Cc1cc(C)c2nc(/N=C(\N)NC(=O)Nc3ccccc3)nc(C)c2c1	10	-5	1	4	-1	/
CSCCc1nc(SCC(=O)Nc2nnc(C)s2)[nH]c1C	+	0	4	4	4	1
NC(CO)C12CC3CC(CC(C3)C1)C2 (stereo not given)	1	5	-1	9	1	/
CCC1=Nc2cc(C(=O)NCc3ccco3)ccc2Sc2ccc(Cl)cc21	45	5	7	4	-1	/
CCCCn1c(/N=C/c2ccc3c(c2)OCO3)nc2ccccc21	577*	-2	0	7	4	-1
O=C(CCSc1ccc(Br)cc1)c1ccc(O)cc1	23	5	5	1	1	/
NC(=O)c1ccccc1NC(=O)c1ccc2c(c1)OCO2	700*	1	4	3	0	-1
COc1cc([N+](=O)[O-])cc(/C=N/NC(=O)c2cc(C)nc3ccccc23)c1O	758*	-2	12	-1	-1	1
O=C(NN1C(=O)/C(=C/C=C/c2ccco2)SC1=S)c1ccncc1	-3	2	/	/	-3	/
COCCCNC(=S)N(CCO)Cc1cc2cc3c(cc2[nH]c1=O)OCCO3	-8	0	-6	3	3	/
O=C1OCCC1Sc1nnnn1-c1ccccc1 (stereo not given)	2	4	1	3	i	/
CCOc1ccc(S(=O)(=O)N2CCN(CC(O)COc3cccc([N+](=O)[O-])c3)CC2)cc1 (stereo not given)	588*	1	-6	6	3	0
Cc1ccc2c(c1)N(CC(=O)NCCCN1CCN(C)CC1)C(=O)CO2	634*	0	1	5	-8	0
CNC[C@@H]1Oc2ccc(NC(=O)Nc3c(C)noc3C)cc2CC(=O)N([C@H](C)CO)C[C@H]1C	5	-2	8	3	7	/
C#CCOCCOCCOCCNc1nc(N2CCN(C(=O)Cn3cc(CCCCN)nn3)CC2)nc(N2CCN(C(=O)Cn3cc(CC(C)O)nn3)CC2)n1 (stereo not given)	9	0	-4	-6	-5	/
O=C(O)c1cccc(NC(=O)c2cccc(S(=O)(=O)Nc3cccc([N+](=O)[O-])c3)c2)c1	419*	-2	3	4	-3	2
CC(=O)Nc1ccc(S(=O)(=O)N(C#N)c2nc(N(C)C)nc(N(C)C)n2)cc1	-7	1	-2	5	0	/

Assay outcomes deposited in PubChem by several laboratories.
